“And” between values parts separate entries of the source, which are not always exact repeats. Equal entries are not always repeated. The source made the active and inactive calls. The calls were made as follows: active = hit-call score of the fitted dose curve at least 0.9, where 1 is the maximum; inactive = score below 0.9.

As a reminder, the AC50 is the concentration at which the activity in the assay is half-maximal.

Read-out in the experiment: Monokine induced gamma interferon (MIG), CXCL9 (gene 4283)
The experiment can be described thus: BSK_SAg_MIG: BioMAP Diversity Plus: SAg Assay for Monokine induced gamma interferon (MIG) Biomarker Activity (AID 2283092). Particulars: primary human HUVEC with PBMC; actives raise or lower the signal. The protocol: BSK_SAg is a cell-based, multiplexed-readout assay that uses umbilical vein endothelium and peripheral blood mononuclear cells, a human vascular primary cell co-culture, with measurements taken at 24 hours after chemical dosing in a 96-well plate.BSK_SAg_MIG is an assay component measured in the BSK_SAg assay. It measures MIG antibody related to regulation of gene expression using ELISA technology.Data from the assay component BSK_SAg_MIG was analyzed into 1 assay endpoint. This assay endpoint, BSK_SAg_MIG, was analyzed with bidirectional fitting relative to DMSO as the negative control and baseline of activity. Using a type of binding reporter, gain or loss-of-signal activity can be used to understand changes in the signaling as they relate to the gene CXCL9. Furthermore, this assay endpoint can be referred to as a primary readout, because this assay has produced multiple assay endpoints where this one serves a signaling function. To generalize the intended target to other relatable targets, this assay endpoint is annotated to the cytokine intended target family, where the subfamily is chemotactic factor.
The levels of cell surface (or secreted, indicated by the prefix "s") biomarker endpoints were measured by ELISA. Overt cytotoxicity to cells in confluent adherent cultures (all systems other than the BT system) was assessed by measuring total protein levels using sulforhodamine B (SRB) staining in parallel cultures at the time of biomarker measurements, indicated as SRB endpoints. For proliferation assays for adherent cell types, individual cell types are cultured at sub-confluence and relative cell numbers quantified by SRB staining at time points optimized for each system (48 h: 3C and CASM3C systems; 72 h: BT and HDF3CGF systems; 96 h: SAg system). SRB was performed by staining cells with 0.1% SRB after fixation with 10% TCA and reading wells at 560 nm.Viability and proliferation of PBMC (T cells) was quantified by Alamar Blue reduction for the SAg and BT systems. For PBMC viability (referred to as PBMC Cytotoxicity within the assay endpoint names), cells were plated (75,000/well in a 96-well plate) and then chemical samples added for 1 h before addition of activators, SEB and TSST-1 (20 ng/mL final concentration each). Cells were incubated for 90 h. Then, Alamar Blue (20 uL/well) (Invitrogen, Cat DAL1100) was added for 6 h, and the plates were read with a fluorescence microplate reader at 546/580 nm (excitation/emission). For PBMC proliferation, cells were plated and activated as above but incubated for only 16 h prior to addition of Alamar Blue. Plates were read after 6 h.
For the compound `CC1(C)C(C=C(Cl)Cl)C1C(=O)OCc1cccc(Oc2ccccc2)c1` (stereo not given), the result was inactive.

As for `CC(C)(c1ccc(O)cc1)c1ccc(O)cc1`, the result was inactive. As to `CCSC(=O)N(CC(C)C)CC(C)C`, the result was inactive. For `c1ccc(Nc2ccccc2)cc1`, the result was inactive. As for `CCNc1nc(N)nc(Cl)n1`, the result was inactive. Take `COC(=O)CSc1cc(N=c2sc(=O)n3n2CCCC3)c(F)cc1Cl`: the outcome was inactive. In the case of `S=C(S)NCCNC(=S)S.[Mn+2].[S-]C([S-])=NCCN=C([S-])[S-].[Zn+2]`, the outcome was inactive.

Take `COC(=O)c1c(Cl)nn(C)c1S(=O)(=O)NC(=O)Nc1nc(OC)cc(OC)n1`: the outcome was inactive. Consider `S=C([S-])NCCNC(=S)[S-].[Mn+2]`, for which the outcome was inactive. On the same count and under the same terms, next, `CCOC(=O)[C@H](C)Oc1ccc(Oc2nc3ccc(Cl)cc3o2)cc1`: “inactive”. Same read-out and setting: next, `COc1nc(C)nc(NC(=O)NS(=O)(=O)c2ccccc2OCCCl)n1`: “inactive”. For the compound `Cc1nn(C)c(Oc2ccccc2)c1C=NOCc1ccc(C(=O)OC(C)(C)C)cc1`, the AC50 was 19 µM (active). For `C#CCOC(=O)[C@@H](C)Oc1ccc(Oc2ncc(Cl)cc2F)cc1`, the result was inactive. The same measure, in the same setting: under `CCCCC(CC)COC(=O)c1ccccc1C(=O)O` (stereo not given) stands “inactive”; under `CCCCOCCOCCOCc1cc2c(cc1CCC)OCO2`, “inactive”.

With `CCN(CC)C(=O)c1cccc(C)c1`, the result was inactive. Regarding `COC(=O)c1ccccc1S(=O)(=O)NC(=O)Nc1nc(OC(F)F)cc(OC(F)F)n1`, the outcome was inactive. For the compound `N[C@@H](Cc1cc(I)c(Oc2ccc(O)c(I)c2)c(I)c1)C(=O)O`, the result was inactive. Same read-out and setting: under `CCC(C)OC(=O)N1CCCCC1CCO` (stereo not given) stands “inactive”; under `CCCCC(CC)CN1C(=O)C2C3C=CC(C3)C2C1=O` (stereo not given), “inactive”; under `C[C@]12C[C@H](O)[C@H]3[C@@H](CCC4=CC(=O)CC[C@@]43C)[C@@H]1CC[C@@H]2C(=O)CO`, “inactive”. With `OB(O)O`, the outcome was inactive. As for `CCCN(CCC)C(=O)SCC`, the result was inactive. Regarding `O=C(Nc1ccc([N+](=O)[O-])cc1Cl)c1cc(Cl)ccc1O`, the AC50 was 0.289 µM (active). As for `CC(C)CCCCCCc1ccc(O)cc1`, the AC50 is 9.25 µM (active). Turning to `CCCN(CCC)c1c([N+](=O)[O-])cc(C(F)(F)F)c(N)c1[N+](=O)[O-]`, the AC50 is 31.7 µM (active).

For `CCCCCCC(C)OC(=O)COc1nc(F)c(Cl)c(N)c1Cl` (stereo not given), the AC50 is 38.5 µM (active).

Take `CC(C)(C)[C@@H](O)[C@@H](Cc1ccc(Cl)cc1)n1cncn1`: the result was inactive.

As for `O=C(O)c1ccccc1`, the result was inactive. With `CCOC(=O)c1ccc(O)cc1`, the result was inactive. In the case of `CC(=O)[C@H]1CC[C@H]2[C@@H]3CCC4=CC(=O)CC[C@]4(C)[C@H]3CC[C@]12C`, the result was inactive. With `O=C(O)C1(C(=O)Nc2ccc(Cl)cc2Cl)CC1`, the outcome was inactive. Take `N#CSCSc1nc2ccccc2s1`: the AC50 is 11.6 µM (active) and 9.68 µM (active).

With `Oc1ccc(C(c2ccc(O)cc2)C(Cl)(Cl)Cl)cc1`, the AC50 was 38.9 µM (active). Consider `C#C[C@]1(O)CC[C@H]2[C@@H]3CCC4=CC(=O)CC[C@@H]4[C@H]3CC[C@@]21CC`, for which the result was inactive. Turning to `CCC(O)=C1C(=O)CC(C(=O)O)CC1=O` (stereo not given), the outcome was inactive. As to `CC(=O)S[C@@H]1CC2=CC(=O)CC[C@]2(C)[C@H]2CC[C@@]3(C)[C@@H](CC[C@@]34CCC(=O)O4)[C@H]12`, the AC50 was 25.7 µM (active).

For the compound `CCCOC(=O)NCCCN(C)C`, the outcome was inactive. On the same count and under the same terms, under `COCCO` stands “inactive”; under `COc1c(Cl)ccc(Cl)c1C(=O)O`, “inactive”.

Values taken from PubChem BioAssay (EPA / NIEHS).
